Giardia killer: kills Giardia lamblia | Giardia lamblia trophozoite viability | activity change, % at 7.66 µM, hits read low | 340,000 tested, 0.15% active | AID 540267; in the data active = activity change below about -80%; inconclusive = between about -30% and that limit;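 also: parasites exposed to compound for two days anaerobically before the ATP read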
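Luminescent ATP signal served as the viability read-out, measured 15-30 min after adding ATP detection reagent to trophozoites that had been incubated with compounds for 48 hrs at 37 deg C anaerobically at 100 cells/well.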
ELG1 repair inh: inhibitors of ELG1-dependent DNA repair in HEK293T cells. 330,000 tested, 2.3% active. Potency, µM (highest dose often 46.1 µM), actives largely listed as inhibitors. HEK293T ELG1-luciferase reporter, luminescence, 16 h; DNA damage induced by 5-fluorouridine; also: nearly all actives have a fitted effect of over 55% in size
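HEK293T cells expressing luciferase-tagged ELG1 (2,000/well) received 5-Fluorouridine plus compound or DMSO for 16 hr at 37 °C. Luciferase was read by ONE-Glo luminescence after 30 min at room temperature.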
FUS yeast rescue: rescues growth of FUS-expressing yeast. S. cerevisiae FUS-expressing, growth rescue, OD600, 24 h. Potency, µM (doses to about 76.6 µM), hits mostly activators. AID 1347120. 390,000 tested, 0.24% active; also: nearly all actives have a fitted effect of over 55% in size
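Yeast FUS proteinopathy model; galactose-induced FUS (2%), starting OD 0.005. Cpds in dilution series, 24hr, 30C, 99% humidity. Abs 600 nm growth. Pos ctrl CP55940 (top 92uM final); neg ctrl DMSO.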
TRPV1 PAM: human TRPV1 potentiation; potentiation, % at 8.33 µM; 320,000 tested, 0.02% active; TRPV1-expressing cells, Fluo-8 calcium influx, capsaicin EC20 potentiation; in the data active = potentiation above about 80%; inconclusive = between about 30% and that limit
Target sequence (Q8NER1 whole entry, looked up): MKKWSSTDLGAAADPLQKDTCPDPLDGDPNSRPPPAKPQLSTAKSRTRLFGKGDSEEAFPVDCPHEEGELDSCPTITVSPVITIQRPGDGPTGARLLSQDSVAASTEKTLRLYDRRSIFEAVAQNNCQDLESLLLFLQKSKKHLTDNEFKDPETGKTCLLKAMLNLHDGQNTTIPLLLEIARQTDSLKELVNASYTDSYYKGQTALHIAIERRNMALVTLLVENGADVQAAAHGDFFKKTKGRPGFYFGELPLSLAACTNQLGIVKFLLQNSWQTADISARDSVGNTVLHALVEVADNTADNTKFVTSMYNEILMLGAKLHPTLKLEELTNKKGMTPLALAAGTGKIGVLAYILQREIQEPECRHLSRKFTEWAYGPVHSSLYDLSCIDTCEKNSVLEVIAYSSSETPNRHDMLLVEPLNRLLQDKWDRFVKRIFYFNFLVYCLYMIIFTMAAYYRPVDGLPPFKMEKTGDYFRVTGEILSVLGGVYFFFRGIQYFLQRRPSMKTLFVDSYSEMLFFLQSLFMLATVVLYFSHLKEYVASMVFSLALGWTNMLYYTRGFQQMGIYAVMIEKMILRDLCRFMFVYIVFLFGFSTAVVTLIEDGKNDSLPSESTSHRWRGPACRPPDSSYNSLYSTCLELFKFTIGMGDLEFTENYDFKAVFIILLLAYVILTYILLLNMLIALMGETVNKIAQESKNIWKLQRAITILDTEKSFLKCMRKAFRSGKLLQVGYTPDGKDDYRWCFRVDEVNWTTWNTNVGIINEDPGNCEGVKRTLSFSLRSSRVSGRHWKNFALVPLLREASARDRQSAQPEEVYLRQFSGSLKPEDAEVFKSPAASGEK
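Cells expressing TRPV1 were dye-loaded with Fluo-8 and read kinetically: 10 s baseline, 3 min after compound (agonist portion), then 2 min after EC20 capsaicin (allosteric enhancer portion). Calcium-bound dye fluorescence at 480/520 nm.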
TRPV1 ag: human TRPV1 agonism. Q8NER1. TRPV1-expressing cells, Fluo-8 calcium influx, agonist mode. activation, % at 8.33 µM. 320,000 tested, 0.19% active. AID 540275; in the data active = activation above about 80%; inconclusive = between about 30% and that limit
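Cells expressing TRPV1 were dye-loaded with Fluo-8 and read kinetically: 10 s baseline, 3 min after compound (agonist portion), then 2 min after EC20 capsaicin (allosteric enhancer portion). Calcium-bound dye fluorescence at 480/520 nm.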
Each line names hits and unclear results; the compound was inactive in the other large screens. Hits are enriched below; roughly 2.3% of the tested compounds scored in any of these assays. Unless noted, calls follow the shape of the dose curve; as a rule, active = well fitted curve in the direction sought with a large enough effect; inconclusive = small, poorly fitted or top-dose-only effect, or another doubt; inactive = no such curve, though single readings can be large; an effect the other way counts as inactive or inconclusive.

COc1cccc(-c2sc3ccccc3c2-c2ccc(OCCN3CCOCC3)cc2)c1	FUS yeast rescue inconclusive (no result: TRPV1 PAM, TRPV1 ag)
CSC1=NC(C)(C)CC2(C)Nc3ccccc3N12 (configuration not stated)	ELG1 repair inh inconclusive
Cc1ccc(S(=O)(=O)N(C)CCCC(=O)N2CCN(c3ccccn3)CC2)cc1	ELG1 repair inh 18µM
O=C1c2cccc3cccc(c23)C(=O)N1CCN1CCN(C(=S)Nc2ccccc2)CC1	ELG1 repair inh 16µM (no result: FUS yeast rescue)
CC1CCc2c(sc3nc(CSc4n[nH]c(N)n4)[nH]c(=O)c23)C1 (configuration not stated)	ELG1 repair inh inconclusive (no result: FUS yeast rescue)
COc1cc(OC)cc(-c2sc3ccc(OC)cc3c2-c2ccc(OCCN3CCOCC3)cc2)c1	ELG1 repair inh 6.5µM, FUS yeast rescue inconclusive (no result: TRPV1 PAM, TRPV1 ag)
COC(=O)c1ccc(NC(=O)CSc2nc3ccc(N4C(=O)C5C6C=CC(C6)C5C4=O)cc3s2)cc1 (configuration not stated)	ELG1 repair inh 13µM, FUS yeast rescue inconclusive
CC(C)CC(NS(=O)(=O)c1ccc2c(c1)oc(=O)n2C)C(=O)N1CC=C(c2ccccc2)CC1 (configuration not stated)	ELG1 repair inh inconclusive (no result: TRPV1 PAM, TRPV1 ag)
COC(=O)C1C(=O)C=C(Nc2ccc(F)cc2F)CC1c1ccccc1 (configuration not stated)	ELG1 repair inh inconclusive
C/C(=N\Nc1ccccc1)c1c(O)[nH]c(=O)[nH]c1=O	ELG1 repair inh 5.2µM
Nc1nonc1OCCCCOc1nonc1N	none
COc1ccc(NC(=O)CCOc2cc(C)ccc2C)cc1S(=O)(=O)N1CCCCC1	ELG1 repair inh 23µM (no result: TRPV1 PAM, TRPV1 ag)
O=C(c1cc(-c2cccc(Cl)c2)on1)N1CCOCC1	ELG1 repair inh inconclusive, TRPV1 ag inconclusive
O=C1NC(=O)C(Sc2ccccc2[N+](=O)[O-])C(=O)N1	none
COC(=O)C1=C(C)NC(C)=C(C(=O)OC)C1c1ccccc1[N+](=O)[O-]	ELG1 repair inh 10µM
O=C(COc1ccc(Cl)cc1Cl)N1CCN(C/C=C/c2ccccc2)CC1	ELG1 repair inh inconclusive
Cc1cc2c(cc(C(=O)N3CCC(C(=O)NC4CCCC4)CC3)n2Cc2c(F)cccc2Cl)o1	ELG1 repair inh 23µM
O=C(c1ccccc1)C(CN1CCCC1)c1ccccc1 (configuration not stated)	Giardia killer inconclusive, ELG1 repair inh 18µM
O=P(Nc1ccccc1)(Nc1ccccc1)Oc1ccccc1	ELG1 repair inh inconclusive
Cc1ncc([N+](=O)[O-])n1CCOc1nonc1N	Giardia killer -87
Cc1cccc(NP(=O)(Oc2ccccc2)Oc2ccccc2)c1C	ELG1 repair inh inconclusive
CC1=CC(=O)OC2CC3OC4C[C@@H](C)C5OC6CC7O[C@]8(C)C/C=C\C9OC%10CC%11OC(CC(C)C%12OCCO%12)CC(O)[C@]%11(C)OC%10CC9OC8C[C@]7(C)O[C@]6(C)CCC5OC4C[C@]3(C)OC12 (some centres not stated)	FUS yeast rescue 10µM (no result: TRPV1 PAM, TRPV1 ag)
Cc1ccccc1NP(=O)(Oc1ccccc1F)Oc1ccccc1F	ELG1 repair inh 23µM (no result: FUS yeast rescue)
COc1cc(/C=C/c2nc3ccccc3c(=O)n2-c2ccc(O)cc2)ccc1O	ELG1 repair inh 16µM
CNC(=O)Oc1ccc(-c2cn3cc(C)ccc3n2)cc1	Giardia killer -108, ELG1 repair inh inconclusive (no result: FUS yeast rescue)
O=c1c2ccccc2nc(/C=C/c2ccccc2O)n1-c1ccccc1O	ELG1 repair inh 23µM (no result: Giardia killer, FUS yeast rescue)
CCOC(=O)CCCc1cc[c]([Sb](=[O])([OH])[OH])cc1	none (no result: ELG1 repair inh, FUS yeast rescue, TRPV1 PAM, TRPV1 ag)
O=P(Nc1ccccc1)(Nc1ccccc1)Oc1cccc(Cl)c1	ELG1 repair inh 16µM
CCCCNC(=O)c1c(N)n(CCCOC)c2nc3ccccc3nc12	ELG1 repair inh inconclusive, TRPV1 ag inconclusive
Nc1c(C(=O)NCc2ccco2)c2nc3ccccc3nc2n1CCN1CCCCC1	ELG1 repair inh inconclusive, FUS yeast rescue inconclusive, TRPV1 ag inconclusive
COC(=O)C1C2c3ccccc3C(c3ccccc32)C1C(=O)OC (configuration not stated)	none
C#CC1(O)CCC2C3CCC4=C/C(=N/OCC(=O)NCC(=O)NC(C(=O)O)C(C)C)CC[C@]4(C)C3CC[C@@]21C (some centres not stated)	ELG1 repair inh inconclusive
COc1ccc(CCn2c(NN=C3CCCCC3)nc3c2c(=O)[nH]c(=O)n3C)cc1	ELG1 repair inh inconclusive, FUS yeast rescue inconclusive
COc1ccc(NC(c2ccccc2F)P(=O)(Oc2ccccc2)Oc2ccccc2)cc1 (configuration not stated)	ELG1 repair inh 18µM
COCCO[C@H]1CC[C@@]2(C)C(=CCC3C2CC[C@@]2(C)C3CC[C@]2(C)O)C1 (some centres not stated)	ELG1 repair inh 18µM (no result: TRPV1 PAM, TRPV1 ag)
O=C(N/N=C\c1ccc(COc2ccc([N+](=O)[O-])cc2)o1)c1cccc(Cl)c1	ELG1 repair inh inconclusive
C=C(C=O)CC1CC(O)[C@]2(C)OC3C[C@@H]4OC5C[C@]6(C)O[C@]7(C)CCC8OC9C[C@]%10(C)OC(/C(C)=C\CO)C(O)CC%10OC9CC(C)C8OC7CC6O[C@]5(C)C/C=C\C4OC3CC2O1 (some centres not stated)	FUS yeast rescue inconclusive
CCN(CC)S(=O)(=O)c1cc(NC(=O)C(C)N2CC=C(c3ccccc3)CC2)ccc1C (configuration not stated)	ELG1 repair inh 15µM
CC(C)CCn1c(N)c(C(=O)NCc2cccs2)c2nc3ccccc3nc21	ELG1 repair inh 6.5µM
CCCNC(=O)Cn1cnc2sc(C(=O)N3CCC4(CC3)OCCO4)c(C)c2c1=O	none
CN1CCN(c2ccc([N+](=O)[O-])c3no[n+]([O-])c23)CC1	ELG1 repair inh 3.3µM
C#C[C@]1(O)CC[C@H]2[C@@H]3CCC4=Cc5nc6nc7ccccc7n6cc5C[C@]4(C)[C@H]3CC[C@@]21C	ELG1 repair inh 7.9µM, FUS yeast rescue inconclusive
O=C(O)CCC(=O)NCCC1=c2ccccc2=N/C1=C\c1c(O)n(Cc2ccc(F)cc2)c(=S)[nH]c1=O	Giardia killer inconclusive, ELG1 repair inh inconclusive, FUS yeast rescue 20µM
O=[N+]([O-])c1ccc(N(CCO)CCO)c2c1no[n+]2[O-]	none (no result: Giardia killer, ELG1 repair inh, TRPV1 PAM, TRPV1 ag)
C/C(CC(=O)Nc1ccc(Cl)cn1)=N\NC(=O)Cc1cccs1	ELG1 repair inh inconclusive
CN1CCN(c2ccc(Cl)cc2N)CC1	none
CCOC(=O)C(O)(c1ccc(NC(=O)c2ccc(Cl)c(Cl)c2)cc1)C(F)(F)F (configuration not stated)	TRPV1 ag inconclusive
NC1=C(Br)C(=O)c2ccccc2C1=O	Giardia killer inconclusive, ELG1 repair inh 23µM
CN1CCN(c2ncnc3ccc(Br)cc23)CC1	ELG1 repair inh 9.2µM
O=C1NC(=O)N(c2ccccc2)C(=O)/C1=C/C=C/c1ccco1	none
